Data on 40 compounds can be found in PubChem BioAssay (NCATS).

Inconclusive results are not listed. Active and inactive are the calls of the source. The call rests on the fitted dose curve; in most records, active means well fitted cell-killing curve with a large enough effect; inconclusive means small, poorly fitted or top-dose-only effect, or effect the other way; inactive means no such curve, though single readings can be large or run the other way.
Potency means the concentration at half of the fitted maximal effect.

This assay in a line: Quantitative High-Throughput drug screen in 47 multiple myeloma cell lines against the NCATS MIPE library collection: U266_ATCC cell viability assay (AID 1919864). Further: nearly all actives have a fitted effect of over 35% in size. The following applies: U266 myeloma viability, CellTiter-Glo ATP luminescence, 48 h; series mostly up to 45.8 µM; viability (% of DMSO control): at the top concentration. An excerpt: PI: Beverly A. Mock Ph.D.
Laboratory of Cancer Biology and Genetics,
Center for Cancer Research, National Cancer Institute,
National Institute of Health, Bethesda, Maryland
Drug resistance and disease progression are common in multiple myeloma (MM) patients, underscoring the need for new therapeutic combinations. […] We hypothesized that effective combinations would reduce MYC expression and enhance p16 activity. […] These preclinical data identify potentially useful drug combinations for evaluation in drug-resistant MM and reveal potential mechanisms of combined drug sensitivity.
Described herein is the primary MIPE qHTS used to cherrypick compounds. Validated compounds were then further tested for potential synergistic activiy.
[1] Peat TJ, Gaikwad SM, Dubois W, Gyabaah-Kessie N, Zhang S, Gorjifard S, Phyo Z, Andres M, Hughitt VK, Simpson RM, Miller MA, Girvin AT, Taylor A, Williams D, D'Antonio N, Zhang Y, Rajagopalan A, Flietner E, Wilson K, Zhang X, Shinn P, Klumpp-Thomas C, McKnight C, Itkin Z, Chen L, Kazandijian D, Zhang J, Michalowski AM, Simmons JK, Keats J, Thomas CJ, Mock BA. Drug combinations identified by high-throughput screening promote cell cycle transition and upregulate Smad pathways in myeloma. Cancer Lett. 2023 Aug 1;568:216284. doi: 10.1016/j.canlet.2023.216284. Epub 2023 Jun 24. PMID: 37356470; PMCID: PMC10408729.
SEQUENCE No. (e.g., 1, 2, 3, etc.); […] (e.g., Cells, Incubation, Reagent, etc.); VALUE and DESCRIPTION.
1; Cells; 5 uL; white, solid bottom 1536-well Greiner assay plate.
2; Compounds; 23 nL; Kalypsis pin tool (Wako USA) equipped with a 1536-well pin head to transfer to the assay plates.
3; Incubation; 48 hours; 37C incubation.
4; Reagent;5uL; CellTiter Glo (Promega).
5; Detector; 425V; Luminescence; Viewlux PerkinElmer.
NOTES (numbers refer to Sequence numbers above)
1. The cell-based screening methods employed in this study were like those previously published. Briefly, the corresponding myeloma cell lines were screened in 1,536-well plates with 500 cells, 5-uL per well for inhibition of cell viability (assessed by measuring ATP levels with CellTiterGlo).
2. NCATS MIPE 4.0 library of approved and investigational drugs were added using the Kalypsis pin tool. Wells treated with DMSO only for 100% viability and media only for 0% viability were used as controls.
3. The assay plates were covered and incubated for 48 hours in a 37C, 5% CO2 incubator with controlled humidity.
4. After 48 hours, CellTilter-GloTM luminescent substrate mix (Promega) reagent was added to the assay plate and plates we incubated for 5 min at room temperature.
5. Signal was measured as median relative luminescence units on a ViewLux (PerkinElmer) multiplate reader.
[1] Heske CM, Davis MI, Baumgart JT, Wilson K, Gormally MV, Chen L, Zhang X, Ceribelli M, Duveau DY, Guha R, Ferrer M, Arnaldez FI, Ji J, Tran HL, Zhang Y, Mendoza A, Helman LJ, Thomas CJ. Matrix Screen Identifies Synergistic Combination of PARP Inhibitors and Nicotinamide Phosphoribosyltransferase (NAMPT) Inhibitors in Ewing Sarcoma. Clin Cancer Res. 2017 Dec 1;23(23):7301-7311. doi: 10.1158/1078-0432.CCR-17-1121. Epub 2017 Sep 12. PMID: 28899971; PMCID: PMC6636827.
Regarding `CC(C)=CC[C@@H](O)C1=CC(=O)c2c(O)ccc(O)c2C1=O`, the Potency was 0.469 µM (active).
Still for that read-out and setting: to `C[C@H]1[C@H](NC(=O)C(=NOC(C)(C)C(=O)O)c2csc(N)n2)C(=O)N1S(=O)(=O)O` belongs 14.8 µM (active).
Regarding `COc1ccc2c3c1OC1C[C@@H](O)C=C[C@@]31CCN(C)C2` (stereo not given in full), the Potency is 4.18 µM (active).
On to `Cc1nnc(C(C)C)n1C1C[C@H]2CC[C@@H](C1)N2CC[C@H](NC(=O)C1CCC(F)(F)CC1)c1ccccc1` (stereo not given in full), for which the Potency was 11.8 µM (active).
In the case of `NS(=O)(=O)c1cccc2c1C(=O)c1cccc(O)c1C2=O`, the Potency is 6.62 µM (active).
Turning to `O=C(CCc1ccc(O)cc1)c1c(O)cc(O)cc1O[C@@H]1O[C@H](CO)[C@H](O)[C@H](O)[C@H]1O`, the “viability (% of DMSO control)” value was 113% (inactive).
On to `O=c1cc(N2CCOCC2)oc2c(-c3cccc4c3sc3ccccc34)cccc12`, for which the “viability (% of DMSO control)” value was 97.5% (inactive).
On to `CC(C)(Cc1ccc2ccccc2c1)NC[C@@H](O)COc1cccc(Cl)c1C#N`, for which the “viability (% of DMSO control)” value is 120% (inactive).
In the case of `O=C(NCc1ccccc1)c1csc(Nc2ccncn2)n1`, the Potency is 18.7 µM (active).
As to `Nc1ncnc2c1nc(Cl)n2[C@@H]1O[C@H](CO)[C@@H](O)[C@@H]1O`, the Potency is 14.8 µM (active).
As to `C[C@]12CC[C@@H]3c4ccc(O)cc4CC[C@H]3[C@H]1C[C@@H](O)[C@H]2O`, the Potency was 18.7 µM (active).
On to `CO[C@H]1C[C@@H]2CC[C@@H](C)[C@@](O)(O2)C(=O)C(=O)N2CCCC[C@@H]2C(=O)O[C@H]([C@H](C)C[C@@H]2CC[C@H](OP(C)(C)=O)[C@H](OC)C2)CC(=O)[C@H](C)C=C(C)[C@@H](O)[C@@H](OC)C(=O)[C@H](C)C[C@H](C)C=CC=CC=C1C`, for which the “viability (% of DMSO control)” value is 97.8% (inactive).
For `COc1ccc2c(Oc3ccc(NC(=O)c4c(C)n(CC(C)(C)O)n(-c5ccccc5)c4=O)nc3)ccnc2c1`, the “viability (% of DMSO control)” value is 111% (inactive).
Same read-out and setting: to `N[C@H](CSC(c1ccccc1)(c1ccccc1)c1ccccc1)C(=O)O` belongs 130% (inactive); to `O=C(O)c1ccccc1C(=O)Nc1ccc(-c2ccccc2)cc1`, 132% (inactive).
`Cc1cc(OCCCc2c(C(=O)O)n(Cc3cccnc3)c3c(-c4c(COc5ccc(N6CCN([S+](C)(=O)[O-])CC6)cc5)nn(C)c4C)cccc23)cc(C)c1Cl`: the Potency was 3.32 µM (active).
Take `Clc1ccc(C(c2ccc(Cl)cc2)n2cc[n+](CC(OCc3ccc(Cl)cc3Cl)c3ccc(Cl)cc3Cl)c2)cc1` (stereo not given): the Potency is 16.6 µM (active).
Still for that read-out and setting: to `Oc1ccc(C2CCN(c3ccnc4ccccc34)CC2)cc1O` belongs 3.32 µM (active); to `O=C1c2c(O)cc(O)cc2O[C@H](c2cc(O)c(O)c(O)c2)[C@H]1O`, 11.8 µM (active).
With `CC(=Cc1ccccc1)C=C1SC(=S)N(CC(=O)O)C1=O`, the “viability (% of DMSO control)” value is 146% (inactive).
As for `NC(=O)[C@@H](CCC(F)(F)F)N(Cc1ccc(-c2ncon2)cc1F)S(=O)(=O)c1ccc(Cl)cc1`, the Potency is 10.5 µM (active).
The same measure, in the same setting: to `N#CC(=C(N)Sc1ccccc1N)C(C#N)=C(N)Sc1ccccc1N` belongs 5.26 µM (active).
Consider `Nc1ncnc2ccccc12`, for which the “viability (% of DMSO control)” value was 127% (inactive).
In the case of `COC[C@@H](c1ccc(C(F)(F)F)cc1)N1CCN(C2(C)CCN(C(=O)c3c(C)ncnc3C)CC2)C[C@H]1C`, the Potency is 6.62 µM (active).
Regarding `CC(C)(C)COc1ccc(-n2cc(C(=O)O)cn2)cc1C#N`, the “viability (% of DMSO control)” value is 128% (inactive).
Regarding `O=C(O)c1ccc(-c2cc3cccnc3c(-c3ccc4nonc4c3)n2)cc1`, the Potency was 20.9 µM (active).
As for `CC=CC(=O)N(CC)c1ccccc1C`, the “viability (% of DMSO control)” value was 110% (inactive).
As for `O=C(CCN1CCN(C(=O)OCc2cc(Cl)cc(Cl)c2)CC1)c1ccc2[nH]c(=O)oc2c1`, the “viability (% of DMSO control)” value is 132% (inactive).
Consider `CC1(C)CCC2=C(O1)c1ccccc1C(=O)C2=O`, for which the Potency was 20.9 µM (active).
`C=C1C(=O)[C@@]23C(CC[C@@H]1[C@H]2O)[C@@]12CO[C@]3(O)[C@@H](O)[C@@H]1C(C)(C)CC[C@@H]2O` (stereo not given in full): the Potency is 8.33 µM (active).
In the case of `COc1ccc(C2CC(c3ccccc3)=NN2c2ccc(S(N)(=O)=O)cc2)cc1` (stereo not given), the “viability (% of DMSO control)” value is 105% (inactive).
With `CC(C)OC(=O)C(C)(C)Oc1ccc(C(=O)c2ccc(Cl)cc2)cc1`, the Potency is 11.8 µM (active).
`COc1cccc(-c2cc(=O)c3ccccc3o2)c1N`: the Potency was 8.33 µM (active).
`CC(=O)Oc1cc2c(s1)CCN(C(C(=O)C1CC1)c1ccccc1F)C2` (stereo not given): the Potency is 8.33 µM (active).
In the case of `O=C(O)c1ccc(-c2c[nH]c3ncc(-c4ccccc4)cc23)cc1C1CCCC1`, the “viability (% of DMSO control)” value was 122% (inactive).
On to `Cc1c(NC(=O)c2ccc(C(C)(C)C)cc2)cccc1-c1cn(C)c(=O)c(Nc2ccc(C(=O)N3CCOCC3)cc2)n1`, for which the Potency is 23.5 µM (active).
As to `N#C[C@H]1C[C@H]2C[C@@H]2N1C(=O)[C@@H](N)C12CC3CC(CC(O)(C3)C1)C2`, the “viability (% of DMSO control)” value is 124% (inactive).
In the case of `Cc1c[nH]c(C=C2C(=O)Nc3ccccc32)c1CCC(=O)O`, the “viability (% of DMSO control)” value is 106% (inactive).
For the compound `C[C@]12CCC3c4ccc(O)cc4CCC3C1CCC2=O` (stereo not given in full), the “viability (% of DMSO control)” value is 109% (inactive).
With `Nc1nc(F)nc2c1ncn2[C@@H]1O[C@H](COP(=O)(O)O)[C@@H](O)[C@H]1O`, the Potency was 0.526 µM (active).
